# Compound activity as filed in PubChem BioAssay.
# Lmaj promast – Leishmania major promastigote growth inhibition | Leishmania major promastigotes, resazurin fluorescence viability | inhibition, % at 10 µM | actives 9% (n = 200,000) | AID 1063; in the data active = inhibition above about 50%;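 also: promastigotes grown with compound for 44 hours at 28 °C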
# INS promoter inh – TRM-6 insulin promoter activity inhibition. TRM-6 cells (human fetal islet line), insulin promoter-eGFP reporter, imaging; reporter expression induced with tamoxifen. inhibition, % at 2 µM. actives 0.9% (n = 130,000). AID 1273;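 active = inhibition above the mean plus 3 SD, with well images judged a real hit on visual review, cut at about 60% in these data, passing the limit was not always enough; inconclusive = inhibition over the cutoff but images rejected on review; inactive = inhibition not above the cutoff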
# Cl transport mod – modulators of human KCC2 chloride dependent transport; KCC2 cells, thallium flux FluoZin-2 fluorescence; B-score of Tl+ flux slope (higher = more flux/activation; lower = inhibition) at 10 µM; actives 2.2% (n = 190,000);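 active = thallium flux slope and its plate-corrected score both differing from the plate sample mean at a set confidence after two filtering rounds, in either direction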;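 also: slope of fluorescence scaled to starting intensity during 10 to 20 s after thallium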
# Target sequence (Q9H2X9 whole entry, looked up): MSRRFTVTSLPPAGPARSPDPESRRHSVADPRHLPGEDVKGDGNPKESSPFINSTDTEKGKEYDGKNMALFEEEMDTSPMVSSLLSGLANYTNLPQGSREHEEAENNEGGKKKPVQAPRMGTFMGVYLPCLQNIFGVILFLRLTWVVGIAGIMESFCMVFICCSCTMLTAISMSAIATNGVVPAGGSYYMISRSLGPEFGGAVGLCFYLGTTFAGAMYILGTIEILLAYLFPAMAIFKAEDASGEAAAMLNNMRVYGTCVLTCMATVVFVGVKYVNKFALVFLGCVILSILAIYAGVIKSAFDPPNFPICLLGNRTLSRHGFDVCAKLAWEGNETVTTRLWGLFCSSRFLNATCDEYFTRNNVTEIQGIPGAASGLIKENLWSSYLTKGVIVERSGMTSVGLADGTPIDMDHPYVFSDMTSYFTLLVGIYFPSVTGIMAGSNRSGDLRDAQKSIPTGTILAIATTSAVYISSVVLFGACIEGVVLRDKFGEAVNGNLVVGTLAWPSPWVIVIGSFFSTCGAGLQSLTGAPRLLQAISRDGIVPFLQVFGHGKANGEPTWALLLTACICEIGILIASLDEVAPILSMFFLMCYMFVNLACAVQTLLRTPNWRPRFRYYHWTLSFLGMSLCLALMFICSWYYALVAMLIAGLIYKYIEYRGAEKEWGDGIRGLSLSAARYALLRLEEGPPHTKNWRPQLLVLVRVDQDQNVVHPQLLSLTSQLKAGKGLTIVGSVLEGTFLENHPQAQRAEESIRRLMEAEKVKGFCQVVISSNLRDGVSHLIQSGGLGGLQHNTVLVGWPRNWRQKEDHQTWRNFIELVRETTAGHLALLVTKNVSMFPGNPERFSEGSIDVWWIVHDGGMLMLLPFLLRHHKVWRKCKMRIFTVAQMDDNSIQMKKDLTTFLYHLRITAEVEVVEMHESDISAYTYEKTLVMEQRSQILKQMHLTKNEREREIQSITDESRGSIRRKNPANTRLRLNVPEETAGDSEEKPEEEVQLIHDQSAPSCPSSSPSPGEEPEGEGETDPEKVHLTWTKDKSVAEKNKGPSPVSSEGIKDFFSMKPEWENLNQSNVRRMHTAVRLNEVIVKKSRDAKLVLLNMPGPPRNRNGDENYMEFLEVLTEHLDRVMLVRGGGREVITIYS
# Insulin prom up – MIN6 insulin promoter up-regulation. MIN6 insulin promoter-GFP reporter, high-content imaging; stronger effect = higher value. actives 0.3% (n = 190,000). z-score at 5 µM. AID 1625;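 active = z-score above 3 at 5 µM with at least 500 cells counted in the well; inconclusive = wells under 500 cells, flagged as cytotoxic or low count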
# WT yeast gro inh – growth inhibition of WT yeast, mitochondrial fusion screen; mitochondrial fusion phenotypic screen, WT strain; inhibition, % at 10 µM; actives 2.1% (n = 190,000); AID 1362; in the data active = inhibition above about 58%; tested in S. cerevisiae
# ROMK mod – modulates human ROMK potassium channel activity; P48048; Tet-inducible ROMK, thallium flux fluorescence; actives lie on both sides; B-score at 10 µM; actives 2% (n = 130,000); AID 1918;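 active = signal ratio slope over the read window, or its plate-corrected B-score, at least 3 SD from the plate mean, either direction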;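 also: B-score of the F/F0 ratio slope over 7 to 12 s after thallium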
# Numbers stand for hits; 0 = inactive; ? = inconclusive; - = no result given. Most compounds without a hit are left out; they make up all but 12% or so of the library.
SMILES,Lmaj promast,INS promoter inh,Cl transport mod,Insulin prom up,WT yeast gro inh,ROMK mod
O=C1CS/C(=N/N=C2CCCC2)N1,0,0,0,0,0,-
O=C(ONc1ccc(N=NC(=O)c2ccccc2O)cc1)c1ccccc1,0,0,0,0,0,-
Cn1nnnc1SCC(=O)c1ccco1,0,-,0,0,0,-
O=C(Nc1ccc(S(=O)(=O)N2CCOCC2)cc1)c1cc(-c2ccccc2O)n[nH]1,-,-,0,0,-,-
CCOc1ccc(NC(=O)CCCN2C(=S)NC(C)(C)CC2C)cc1 (stereo not given),59.1,0,0,0,0,0
Cc1ccccc1NC(=S)NCC(c1cccnc1)N1CCOCC1 (stereo not given),0,-,0,0,0,-
CCN(C(=O)CCc1nc(-c2ccc(OC)cc2)no1)c1cc(OC)ccc1OC,0,0,0,0,0,0
O=S(=O)(c1ccc(Br)cc1)N1CCCN(Cc2cccc(F)c2)CC1,86,0,0,0,0,0
CC1CCCN(Cc2cnc(Cl)s2)C1 (stereo not given),0,0,-,0,0,-
Cc1ccc(NC(=O)c2cnccn2)cc1S(=O)(=O)N(C)C,83,0,0,0,0,0
O=C(N/N=C1\CCCc2ccccc21)c1ccc([N+](=O)[O-])cc1,69.4,0,3.1,-,0,-
Cc1cc(=O)oc(C)c1C(=O)Nc1ccccc1F,-,-,0,0,-,-
Cc1ccccc1C(=O)NCCN1CCOCC1,0,-,0,0,0,0
COC(=O)c1ccc(C)c(NC(=O)c2ccc(Cl)c([N+](=O)[O-])c2)c1,0,0,0,0,0,-
Cc1oc(-c2ccccc2)nc1CS(=O)CC(=O)O (stereo not given),0,-,2.9,0,0,-
N#CC1CCN(c2ncccc2[N+](=O)[O-])CC1,-,-,0,0,-,-
NNC(=O)COc1ccccc1[N+](=O)[O-],0,-,0,0,0,0
NNC(=S)NCc1ccccc1,-,-,0,0,-,-
O=c1c2ccccc2nc(SCc2nc(-c3ccccc3)no2)n1-c1ccc(F)cc1,87.2,-,0,0,0,-
Cc1cc(N/N=C/c2ccc(O)c(C)c2O)nc(-c2ccccc2O)n1,93.1,0,0,0,75.7,0
COc1ccccc1N1CCN(C(c2ccccc2)c2nnnn2CCc2ccccc2)CC1 (stereo not given),64,0,0,?,0,-
COc1ccc(-c2cc3nc(C)c(CCC(=O)NCc4ccc(F)cc4)c(C)n3n2)c(OC)c1,93,-,0,0,0,0
CC(=O)Nc1ccc(OCc2cnc(Cl)s2)cc1,0,0,0,0,0,0
CCOC(=O)N1CCN(CC(=O)Nc2ccc(F)c(F)c2)CC1,0,-,0,0,0,0
OCCSc1nc(-c2ccccc2)nc2ccc(F)cc12,0,-,0,0,0,0
SMILES,Lmaj promast,INS promoter inh,Cl transport mod,Insulin prom up,WT yeast gro inh,ROMK mod
O=C(/C=C/c1cccnc1)c1ccc(NC(=O)c2cccc(Br)c2)cc1,99.1,0,0,0,0,0
COCCCN(C(=O)Nc1cccc(Cl)c1)C(C)c1ccccn1 (stereo not given),0,0,0,-,0,-
Cc1nc2ncnn2c(C)c1CCC(=O)NCc1ccccc1,0,-,0,0,0,-
COc1ccccc1NC(=O)/C=C\C(=O)O,0,100.0,0,0,0,0
CC1=C(C(=O)Nc2ccccc2)C(c2ccncc2)n2nnnc2N1 (stereo not given),56.8,-,0,-,0,0
N#C/C(=C\c1ccc(-c2ccc(C(=O)O)cc2)o1)C(=O)NCC1CCCO1 (stereo not given),0,0,0,0,0,0
Cc1ccc(S(=O)(=O)N(CC(=O)N2CCC(C)CC2)Cc2ccccc2F)cc1,82,0,0,0,0,-
CCOC(=O)C(=CNc1cc(C(F)(F)F)ccc1N1CCOCC1)C(=O)OCC,-,-,0,0,-,-
CCCN1CCC(N2CCN(c3cccc(C(F)(F)F)c3)CC2)CC1,100,0,-,0,0,0
CCOC(=O)c1cc(-c2ccccc2)sc1NC(=O)COC(=O)c1cccc(S(N)(=O)=O)c1,0,-,0,0,0,0
CC(C)(C)c1ccc(S(=O)(=O)Nc2ccc(Cc3ccncc3)cc2)cc1,88.0,0,0,0,58.8,0
COc1ccccc1NS(=O)(=O)c1ccc(N/N=C/c2c(C)nn(-c3ccccc3)c2N2CCCC2)c([N+](=O)[O-])c1,100,0,0,0,0,-
O=C(NCCc1c[nH]c2ccccc12)C(=O)NCC1OCCN1S(=O)(=O)c1ccc(Cl)cc1 (stereo not given),54.2,0,0,0,0,0
COc1ccccc1NC(=O)Nc1cc(NC(=O)Nc2ccccc2OC)c(C)nc1C,63.9,0,0,0,0,0
c1ccc(-c2csc3ncnc(NCCN4CCOCC4)c23)cc1,0,81,0,-,0,-
CCOCCOC(=O)NCCCCCCNC(=O)OCCOCC,-,-,0,0,-,-
Nc1nc(-c2ccccc2)[nH]c(=O)c1N,0,0,0,0,0,0
Cc1ccc(N2CCN(CC3CC=CCC3)CC2)cc1 (stereo not given),97,-,0,0,0,0
COc1ccccc1N1CCN(C(=O)c2oc3ccc(Br)cc3c2C)CC1,0,-,0,0,79,0
CNC(=O)NC(=O)C(C)OC(=O)CCCc1nc2ccccc2s1 (stereo not given),0,-,0,0,0,0
CCOc1ccccc1/C=N/NC(=O)c1cccc(Cl)c1,0,-,0,0,0,0
Nc1cccc(CCc2nc3cc4ccccc4cc3[nH]2)c1,97.1,0,0,0,0,0
CC(C)(C)c1ccc(C(=O)NNC(=S)NCc2ccco2)cc1,-,-,0,-,-,-
O=[N+]([O-])c1ccc(/C=N/n2c(CO)nc3ccccc32)s1,100.5,-,0,0,0,-
Cc1c(CCOC(=O)CC23CC4CC(CC(C4)C2)C3)sc[n+]1Cc1ccccc1,100,-,0,0,0,0
SMILES,Lmaj promast,INS promoter inh,Cl transport mod,Insulin prom up,WT yeast gro inh,ROMK mod
COc1ccc(C(CCN)Cc2ccccc2)cc1 (stereo not given),51.2,-,0,0,0,0
Oc1ccccc1C1=Nc2nc3ccccc3n2C(c2ccccc2)C1 (stereo not given),90.5,0,0,0,0,-
O=C(COc1ccccc1)Nc1cccc2nsnc12,0,0,0,0,0,-
COc1ccc(/C=N/NC(=O)c2cc(C34CC5CC(CC(C5)C3)C4)[nH]n2)cc1O,90,0,-,0,0,-
CC(=O)OC(C(=O)NCc1ccco1)c1cccnc1 (stereo not given),0,76,0,0,0,0
CN(c1ccccc1)S(=O)(=O)c1ccc(NC(=S)NC(=O)c2ccccc2)cc1,100,0,3,0,0,-
CN1CCC(N(C)C(=O)/C=C/c2cn(-c3ccccc3)nc2-c2cccs2)CC1,101,0,0,0,0,0
